Screening results as filed in PubChem BioAssay.
An excerpt weighted towards active compounds, which were near 19% of everything screened.
Marburg entry inh – qHTS for inhibitors of binding or entry into cells for Marburg Virus. Marburg virus pseudotyped entry inhibition, cell reporter. Potency, µM (doses to about 37.8 µM), inactives show at the highest dose activity change, negative = inhibition, actives largely listed as inhibitors. actives 1.8% (n = 300,000). AID 540276, 2011; calls by dose curve; tested in HEK293 cells; also: potency is read from the fitted curve at half-maximal effect; % is scaled to controls: 0 for no effect and ±100 for the full control effect
Lassa entry inh – qHTS for Inhibitors of binding or entry into cells for Lassa Virus; Lassa virus pseudotype entry inhibition, cell reporter; Potency, µM (titrated, usually from 37.9 µM), for inactives: at the top dose activity change, negative = inhibition, actives largely listed as inhibitors; actives 1.2% (n = 300,000); calls by dose curve; tested in HEK293 cells; also: potency is read from the fitted curve at half-maximal effect; % is scaled to controls: 0 for no effect and ±100 for the full control effect; nearly all actives have a fitted effect of over 50% in size
CHX counter – Cycloheximide Counterscreen for Small Molecule Inhibitors of Shiga Toxin. actives 12% (n = 300,000). cell reporter, cycloheximide protein synthesis inhibition counterscreen. max response, %. AID 2314, 2010; in the data active = max response mostly above about 13%, no sharp cut-off; inactive = mostly below about 14%; also: read at 38.3 µM for the half of the compounds with a filed dose; 0% is about no effect
Pf growth 48h – Primary qHTS for delayed death inhibitors of the malarial parasite plastid, 48 hour incubation; actives 5.9% (n = 310,000); Potency, µM (series often up to 28.7 µM), inactives show top-dose activity change, negative = inhibition, hits mostly inhibitors; P. falciparum luciferase growth in erythrocytes, 48 h; also: potency is read from the fitted curve at half-maximal effect; % is scaled to controls: 0 for no effect and ±100 for the full control effect
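Parasite viability was followed by luminescence of a genomically integrated firefly luciferase. Cultures held 0.1% parasitemia at 2% hematocrit (final), incubated under 5% CO2 at 37 C.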
Pf growth 96h – Primary qHTS for delayed death inhibitors of the malarial parasite plastid, 96 hour incubation; P. falciparum luciferase reporter growth, 96 h; actives 6.9% (n = 320,000); Potency, µM (doses to about 28.7 µM), inactives show top-dose activity change, negative = inhibition, most hits filed as inhibitors; also: potency is read from the fitted curve at half-maximal effect; % is scaled to controls: 0 for no effect and ±100 for the full control effect
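Parasite growth measured via integrated firefly luciferase reporter in P. falciparum. Infected erythrocytes at 2% hematocrit, 0.05% parasitemia final were treated 96 hours at 37 C under 5% CO2, and luminescence was read.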
Shiga inhibitor – A qHTS for Small Molecule Inhibitors of Shiga Toxin. Vero cells, Shiga toxin protein synthesis inhibition reporter. inhibition, % at 38.7 µM. actives 9.2% (n = 290,000); in the data active = inhibition mostly above about 28%, no sharp cut-off; inactive = mostly below about 43%; also: 0% is about no effect
* hit, by the source's call; ? = inconclusive; . = no result given; [ ] = dose if it differs, or a comment. Unless noted, calls follow the shape of the dose curve; as a rule, active = well fitted inhibition curve with a large enough effect; inconclusive = small, poorly fitted or top-dose-only effect, or another doubt; inactive = no such curve, though single readings can be large or run the other way.

SMILES | Marburg entry inh | Lassa entry inh | CHX counter | Pf growth 48h | Pf growth 96h | Shiga inhibitor
O=C(Cc1ccc(Cl)cc1)Nc1nc2ccccc2[nH]1 | 11% | 0% | -1 | 15% | . | 7
CC1CCc2sc(C(=O)OCC(=O)NCc3ccccc3)cc2C1 (stereo unspecified) | -22% | 10µM* | 0 | -12% | 4% | -9
CCOP(=O)(OCC)c1ccc2c(c1)C(=O)c1ccccc1CC2 | . | . | . | -3% | 4.1µM* | .
C=C1C(=O)O[C@H]2C[C@]3(C)C([C@@H](OC(=O)/C(C)=C/C)[C@H]12)[C@](C)(O)CC[C@H]3O (stereo partly specified) | . | . | 30* | -20% | -9% | 34
Cc1ccc(NC(=S)NNc2ncc(C(F)(F)F)cc2Cl)cc1 | ? | ? | -9 | ? | 10µM* | -8
CC1=C(c2ccc(C)cc2)[N+](=O)C(C)(C)N1[O-] | 1%[46.1 µM] | -13%[46.1 µM] | 19* | 61% | ? | 78*
O=C(Cn1cnc2ccccc21)Nc1ccc(SC(F)F)cc1 | 3.2µM* | -16%[46.1 µM] | 11 | -25% | -6% | 16
CCN1C(=NCCc2cccs2)N[C@@H](c2cccs2)C(C(=O)OC)=C1C | . | . | -6 | 7.4µM* | ? | -4
C=CCN(c1ccccc1)S(=O)(=O)c1cccc(C(=O)Nc2nc3ccccc3[nH]2)c1 | ? | -25% | 5 | ? | ? | 4
COc1ccc(NC(=O)c2ccc(-c3cccc(Cl)c3C)o2)cc1 | . | 1%[46.1 µM] | . | . | . | .
Cn1ccnc1SCC(=O)c1ccc(Cl)cc1 | ? | 0%[46.1 µM] | 37* | 227% | 30% | 118*
CC(C)c1cc(C(=O)NCc2ccccc2)no1 | ? | 12%[46.1 µM] | . | . | . | .
COc1nc2cc(C)ccc2cc1-c1noc(-c2cccnc2)n1 | . | . | -5 | . | ? | 29
CCCCn1c(O)c(C(CC)=Nc2ccc3c(c2)CCC3)c(=O)[nH]c1=O | -14% | 1.3µM* | -4 | -6% | ? | 40
O=C(N/N=C/c1ccc(Br)s1)c1ccccn1 | ? | ? | 48* | -1% | 129% | 84*
Cn1nc(C(F)(F)F)c(-c2ccccc2)c1NC(=O)c1cccnc1 | . | . | -1 | ? | ? | -11
Cc1ccccc1-c1cc(-c2ccccc2O)on1 | ? | ? | 52* | 193% | -52% | 76*
COCCn1c(SCC(=O)Nc2ccc(F)cc2)nc2ccccc2c1=O | . | . | 2 | -30% | 0% | 3
O=C(Nc1cccc([N+](=O)[O-])c1)c1ccc2ccccc2c1O | ? | ? | 37* | 6% | -21% | 38
COc1ccc(C2=NC(=O)/C(=C\c3cc(OC)c(OC)c(OC)c3)O2)cc1 | 26% | 24% | 2 | 16% | 0.93µM* | 13
COc1ccc(S(=O)(=O)N2CCN(c3ccc(F)cc3)CC2)cc1OC | . | . | -1 | 15% | 335% | -11
CCOc1ccc(NC(=O)Cn2c(=O)oc3cc(Cl)ccc32)cc1 | . | . | 10 | ? | 31% | 2
Cc1nc2ccccc2nc1N1CCCC1 | 17%[46.1 µM] | 3% | 22 | 62% | 52% | 40*
Cc1ccc(-c2nc(CN(Cc3cnn(C)c3)C(C)C)c(C)o2)o1 | -6%[46.1 µM] | -8%[46.1 µM] | 0 | -6% | 7.4µM* | -9
O=C(NCc1cccnc1)c1ccc(-c2cccc(Cl)c2Cl)o1 | -8%[46.1 µM] | ? | 12 | -20% | 18% | 16
SMILES | Marburg entry inh | Lassa entry inh | CHX counter | Pf growth 48h | Pf growth 96h | Shiga inhibitor
O=C(CN1CCN(S(=O)(=O)c2ccc(F)c(Cl)c2)CC1)N1CCc2ccccc2C1 | 1% | -8% | . | . | . | .
Cc1ccccc1-c1nnn(CC(=O)N2CCN(C(=O)c3ccco3)CC2)n1 | ? | -12% | . | 4% | -3% | .
O=C(CCN1CCCCCC1)Nc1cccc(Cl)c1 | -24% | -16% | -3 | 9% | 2.1µM* | 20
CN(C)C(=O)c1cc(Cl)ccc1Sc1cc(Cl)ccc1Cl | -4% | -3% | 8 | . | -23% | -18
O=C1/C(=C\c2ccccc2)CCc2c1[nH]c1ccccc21 | 16µM* | ? | 42* | 35% | 92% | 52*
Nc1c(C(=O)N/N=C/c2ccccc2)cnn1-c1ccccc1 | . | . | 45* | 151% | 218% | 96*
C=CCn1c(SCn2nnc3ccccc3c2=O)nnc1-c1ccc(Br)cc1 | 11% | 29% | 9 | 0% | 1% | 37
Cc1cccc2[nH]c(SCC(=O)O)nc12 | -1%[46.1 µM] | 5% | -5 | -21%[5.75 µM] | 3%[5.75 µM] | -10
O=C(NCc1ccccc1)C12CC3CC(CC(Cl)(C3)C1)C2 | 8% | -1% | -3 | 12% | 46% | 2
CC1=C(C(=O)Nc2ccccc2C)C(c2ccc(C)o2)C2=C(CCCC2=O)N1 (stereo unspecified) | 25% | -15% | 12 | 2% | . | 28
CCOP(=O)(OCC)c1nc(-c2ccccc2Cl)oc1N1CCOCC1 | ? | 2% | -3 | -23% | ? | 8
COc1ccc(CN2CCNC(=O)C2CC(=O)N(C)CCc2cnn(C)c2)c(F)c1 (stereo unspecified) | . | . | 1 | 31% | 15% | 21
CCn1c(C)[n+](CCOCC[n+]2c(C)n(CC)c3cc(Cl)c(Cl)cc32)c2cc(Cl)c(Cl)cc21 | 20% | -24% | -3 | . | 10µM* | 1
COc1cc(CNCCc2ccccc2)cc(Cl)c1OCc1ccccc1 | ? | ? | -10 | 8.3µM* | 150% | -19
O=C(COc1ccc2ccccc2c1)Nc1cccc(C(=O)Nc2ccccc2C(=O)O)c1 | -8% | -5% | 1 | 6% | ? | -4
Oc1ccc(/C=N/Nc2ncc(Br)cn2)c(O)c1 | ? | ? | 76* | ? | ? | 115*
Cc1noc(C)c1S(=O)(=O)N1CCN(C(c2ccccc2)c2ccc(Cl)cc2)CC1 (stereo unspecified) | 0% | . | -1 | . | ? | 2
NC(=O)[C@H]1CC2(CC(c3cccc(NC(=O)CC(c4ccccc4)c4ccccc4)c3)=NO2)CN1C(=O)c1ccccc1C(=O)c1ccccc1 (stereo partly specified) | . | . | -6 | 9.3µM* | 8.3µM* | 15
O=c1[nH][nH]c(=O)c2c1[nH]c(=S)n2Cc1ccccc1 | 12%[46.1 µM] | 26%[46.1 µM] | . | . | . | .
Cc1ccc(/C=C/C(=O)Nc2ccncc2)o1 | ? | 8% | 15 | 29% | 240% | 52
